Bioassay records from PubChem BioAssay.
Hits are enriched below; roughly 2.2% of the tested compounds scored in any of these assays.
ID4 SMM – binders of human ID4 protein, primary screen, biochemical, small molecule microarray, single point. DNA-binding protein inhibitor ID-4 (Homo sapiens), P47928. Flag-ID4 binding, fluorescence F/B. 31,000 compounds, 1.2% hits. calls only. AID 624137, 2012; call rule not given here;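 further: a binder raises fluorescence above local background on the spot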
Target sequence (P47928 whole entry, looked up): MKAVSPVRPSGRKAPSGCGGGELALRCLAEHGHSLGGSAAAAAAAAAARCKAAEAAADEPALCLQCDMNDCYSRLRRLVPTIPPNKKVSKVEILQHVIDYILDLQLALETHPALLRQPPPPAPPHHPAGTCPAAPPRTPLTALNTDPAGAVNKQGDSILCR
p53 PUMA act – mutant p53 pathway re-activators, primary screen, cell-based, SW480, luciferase, single point, HTS | SW480 PUMA-promoter luciferase, p53 mutant reactivation | activation, % at 9.98 µM | 28,000 compounds, 1.5% hits | AID 624151, 2012; in the data active means activation above about 52%
* marks the source's active call; other numbers are inactive results; i = inactive; ? = inconclusive; nt = no result given; + = active, no number.

SMILES	ID4 SMM	p53 PUMA act
Cc1ccc(Cl)c(OCC(=O)NCc2ccco2)c1	i	?
O=C(COc1ccccc1)Nc1ccc([N+](=O)[O-])cc1O	i	3
Cc1cc(OCC(=O)Nc2ncn[nH]2)ccc1Cl	i	78*
COc1ccc(-c2cn(CCNC(=O)[C@H](Cc3ccccc3)NS(=O)(=O)c3ccc(C)cc3)nn2)cc1OC	+	nt
NC(=O)C1CCCN(/[N+]([O-])=N/OCCBr)C1 (stereo not given)	+	nt
Clc1cccc(C=NC=Nc2cccc(Cl)c2)c1	i	73*
CNC[C@H]1Oc2ccc(NS(C)(=O)=O)cc2CC(=O)N([C@@H](C)CO)C[C@@H]1C	+	9
Cc1cc(=O)c2c(O)c3c(cc2o1)OC(C(C)(C)OC1OC(CO)C(O)C(O)C1O)C3 (stereo not given)	i	nt
O=S(=O)(Nc1nccs1)c1ccc(NS(=O)(=O)c2cc(Cl)ccc2Cl)cc1	i	-4
COc1ccc(NC(=O)COc2ccccc2[N+](=O)[O-])cc1Cl	i	135*
CNC[C@H]1Oc2ccc(NC(=O)c3ccncc3)cc2C(=O)N([C@H](C)CO)C[C@@H]1C	+	7
CSc1cccc(N2C(=S)NC3c4ccccc4OC24CCCC34)c1 (stereo not given)	i	3
CC(=O)c1ccc(NC(=O)CSc2nncn2C)cc1	i	2
C[C@@H]1CN([C@@H](C)CO)C(=O)Cc2cc(NC(=O)CCCN(C)C)ccc2O[C@H]1CN(C)C(=O)Nc1ccc(F)cc1	+	5
COC(=O)c1ccc(CSc2nnc(CN3CCOCC3)n2C)cc1	i	-2
O=C(NCc1ccccn1)c1cc(-c2cccnc2)nc2ccc(Br)cc12	i	29
CC(C)(Oc1ccc(Cl)cc1)C(=O)NCc1ccco1	i	3
COc1cc(NC(=O)C2CC=CCC2C(=O)O)ccc1NC(=O)c1ccccc1 (stereo not given)	i	-7
CS(=O)(=O)N(CC(=O)Nc1cccc([N+](=O)[O-])c1)c1ccc2c3c(cccc13)CC2	i	-23
Cc1c(C(=O)N(C)C)sc2[nH]c(=O)n(-c3ccccc3C(F)(F)F)c(=O)c12	i	-11
COc1cccc2cc(C(=O)NCc3ccccn3)c(=O)oc12	i	84*
CC(=O)Nc1ccc(OCC(=O)Nc2ccc(Cl)c(Cl)c2)cc1	i	65*
CC(=O)Nc1ccc(OCC(=O)Nc2ccc3c(c2)oc2ccccc23)cc1	i	37
NS(=O)(=O)c1ccc(NC(=S)NCc2cccnc2)cc1	i	-14
O=c1cc(-c2ccc(O)cc2)oc2cc(OC3OC(CO)C(O)C(O)C3OC3OCC(O)(CO)C3O)cc(O)c12 (stereo not given)	i	5
SMILES	ID4 SMM	p53 PUMA act
CC1(C)CC[C@]2(C(=O)O[C@@H]3O[C@H](CO[C@@H]4O[C@H](CO)[C@@H](O)[C@H](O)[C@H]4O)[C@@H](O)[C@H](O[C@@H]4O[C@H](CO)[C@@H](O)[C@H](O)[C@H]4O)[C@H]3O)CC[C@]3(C)C(=CCC4[C@@]5(C)CC[C@H](O)[C@@](C)(C(=O)O)C5CC[C@]43C)C2C1 (stereo not given in full)	i	nt
O=C(Nc1ccc(Cl)cc1C(=O)NCCO)c1ccc(Cl)cc1Cl	i	-15
COc1ccc(N2C(=O)CC(SCC(=O)Nc3c(C)cccc3C)C2=O)cc1 (stereo not given)	+	-3
O=C(COc1ccc(CO)cc1Cl)Nc1ccc(F)cc1	i	-24
O=C(COc1ccc(Br)cc1CO)Nc1ccccc1	i	127*
O=c1c2ccccc2nc(-c2ccc(Cl)cc2Cl)n1CCCOc1ccccc1[N+](=O)[O-]	i	14
Cc1ccc(NC(=O)COc2ccc(CO)cc2Cl)cc1	i	6
Cc1cccc(NC(=O)CSc2nnc(-c3cccnc3)n2-c2ccccc2)c1C	i	7
Cc1cccc(NC(=O)CSc2nnc(-c3ccc(Cl)cc3)n2-c2cccc(C)c2)c1	i	-81
O=C(NCCc1c[nH]c2ccccc12)NC1CCCCC1	i	84*
COc1ccc2c(=O)c(CC(=O)O)coc2c1	i	nt
Cc1ccccc1-c1nc2cc(NC(=O)COc3ccc(Br)cc3)ccc2o1	i	74*
COc1ccc(Cl)cc1NC(=O)CN(c1ccc(I)cc1)S(C)(=O)=O	i	-12
CCOc1cccc2cc(C(=O)NCc3cccnc3)c(=O)oc12	i	-9
Cc1cc(C)cc(NC(=O)CSC2CC(=O)N(c3ccc(F)cc3)C2=O)c1 (stereo not given)	i	-9
CC(=O)n1nc(-c2ccc(Cl)cc2)nc1NCc1ccco1	i	148*
COCC(=O)N(C)C[C@H]1Oc2cc(C#CC3CC3)ccc2S(=O)(=O)N([C@@H](C)CO)C[C@@H]1C	nt	-5
